Compound activity deposited in PubChem by several laboratories.
A selection: hits, their analogues and other compounds. The true share with any hit is near 27%.
CYP2C19 activ – cytochrome P450 2C19 (human) activation; P33261; recombinant CYP2C19, luciferin-H EGE luminescence; active compounds read high; 0 = fully inhibited enzyme, 1 = untreated enzyme; activation factor at 5 µM; 96,000 tested, under 10 active;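 active means activation factor of at least 2 at 5 µM in the primary screen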
Target sequence (P33261 whole entry, looked up): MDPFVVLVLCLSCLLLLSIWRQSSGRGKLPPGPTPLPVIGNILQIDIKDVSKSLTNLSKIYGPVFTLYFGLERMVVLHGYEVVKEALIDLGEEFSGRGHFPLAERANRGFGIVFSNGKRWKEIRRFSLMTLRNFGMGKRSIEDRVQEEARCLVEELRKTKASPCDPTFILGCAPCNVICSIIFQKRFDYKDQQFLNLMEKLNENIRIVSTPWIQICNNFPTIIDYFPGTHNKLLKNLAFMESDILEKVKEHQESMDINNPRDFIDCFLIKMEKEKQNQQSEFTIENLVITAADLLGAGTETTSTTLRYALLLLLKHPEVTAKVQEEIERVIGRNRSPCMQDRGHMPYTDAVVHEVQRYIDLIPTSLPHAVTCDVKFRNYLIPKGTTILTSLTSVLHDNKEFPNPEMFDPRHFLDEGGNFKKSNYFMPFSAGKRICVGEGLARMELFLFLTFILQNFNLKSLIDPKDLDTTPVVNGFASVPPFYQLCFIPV
sEH act – activators of human soluble epoxide hydrolase; activation, % at 2 µM; AID 717; P34913; purified human sEH enzymatic activity, activator screen; 91,000 compounds, 0.04% hits; in the data active means activation above about 37%
CYP2C19 inhib – blocks human cytochrome P450 2C19 | 96,000 compounds, 21% hits | inhibition, % at 5 µM | CYP2C19 Supersomes, luciferin-H EGE luminescence, 30 min | AID 778;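 active means CYP2C19 inhibition above a set limit at 5 µM in the primary screen, cut at about 50% in these data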
CYP2C9 activ – activators of human CYP2C9; P11712; recombinant CYP2C9, luciferin-H conversion, luminescence; active compounds read high; factor 1 = untreated enzyme, 0 = blocked; activation factor at 5 µM; 96,000 compounds, 1.4% hits;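 active means activation factor of 2 or more for CYP2C9 at a 5 µM dose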
sEH inhibitor – soluble epoxide hydrolase (human) inhibition | 91,000 compounds, 0.34% hits | recombinant human sEH enzymatic activity assay | P34913 | inhibition, % at 2 µM; in the data active means inhibition above about 80%
CYP2C9 inh – inhibitors of human CYP2C9 | P11712 | CYP2C9 Supersomes, luciferin-H conversion, luminescence | inhibition, % at 5 µM | 96,000 compounds, 20% hits | AID 777;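 active means blocking of liver enzyme CYP2C9 beyond about 50% at 5 µM, limit read from the data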
Of the large screens only hits and unclear results are named; the others gave an inactive call.

Cc1cccc(CSC2=NCCN2C(=O)c2ccco2)c1	none
CN1CC(=O)N/C1=N\C(=O)Nc1ccc2c(c1)N(C)C(=O)CS2	none
O=S(=O)(c1ccc(Cl)c(Cl)c1)c1snnc1-c1ccccc1	CYP2C19 inhib 99, CYP2C9 inh 90
N#Cc1c2ncn(CC(=O)c3ccc(Br)cc3)c(=O)c2c2n1CCC2	none
O=C(Nc1nc(C2C3CC4CC(C3)CC2C4)cs1)c1cc2cc([N+](=O)[O-])ccc2oc1=O (stereo not drawn)	none
Clc1ccccc1OCCn1cnc2ccccc21	CYP2C19 inhib 80, CYP2C9 inh 69 (no result: sEH act, sEH inhibitor)
O=C(NCCc1ccccc1)c1ccc2c(c1)N(Cc1ccccc1)C(=O)CS2=O (stereo not drawn)	CYP2C9 inh 86.3 (no result: sEH act, sEH inhibitor)
COC(=O)c1sc2ccccc2c1-n1cccc1C(=O)C(=O)Nc1ccc(Cl)cc1	CYP2C9 inh 99.1
CC(C)(C)NC(=O)C(c1ccccc1)N(C(=O)C1CSC(=O)C1)c1ccccc1 (stereo not drawn)	none
CC(=O)c1c(C)[nH]c2ccccc2c1=O	none
Cc1ccccc1C(=O)/C=C1/c2ccccc2CC(C)(C)N1C	CYP2C9 inh 58
Cc1cc(C)nc(N(C#N)Cc2ccccc2Cl)n1	CYP2C19 inhib 68, CYP2C9 activ 2.8
CCNC(=O)CC1C(=O)N(c2ccc(C)cc2)C(=O)N1Cc1ccccn1 (stereo not drawn)	none
COc1ccc(-n2nnnc2-c2cccc(OC)c2)cc1	CYP2C19 inhib 99, CYP2C9 inh 85
COc1ccccc1C(=O)Nn1cnc2ccccc2c1=O	none
O=C1/C(=C/c2ccc(N3CCOCC3)o2)SC(=Nc2ccccc2)N1CCc1c[nH]c2ccccc12	CYP2C9 inh 63
COc1cc(S(=O)(=O)Nc2ccccc2)ccc1NC=O	none
CCOC(=O)c1c(C)nc2ccccn12	none (no result: sEH act, sEH inhibitor)
O=C(NCCSCc1ccco1)Nc1ccccc1	CYP2C19 inhib 79
Nc1c(S(=O)(=O)c2cccs2)c2nc3ccccc3nc2n1CCc1ccccc1	CYP2C19 inhib 58, CYP2C9 inh 58
CC1CC(=O)C2=C(C1)Nc1ccccc1N=C2 (stereo not drawn)	none
C=CCn1c(SCc2ccccc2C#N)nnc1-c1ccccc1O	CYP2C19 inhib 98 (no result: sEH act, sEH inhibitor)
COc1ccc(NC(=S)NCCc2ccccc2OC)c(OC)c1	CYP2C19 inhib 99
CCOC(=O)c1nnc(-c2cccs2)nc1NC(C)C	none
COC(=O)CNc1nc(OC)nc(N(C)C)n1	none
COCCOC(=O)c1[nH]c2c(c1C)C(=O)CC(c1ccc(N(C)C)cc1)C2 (stereo not drawn)	CYP2C19 inhib 88, CYP2C9 inh 93
O=C(C1CC1)N1CCc2[nH]c3ccccc3c2C1	none (no result: CYP2C19 activ, CYP2C19 inhib, CYP2C9 activ, CYP2C9 inh)
CN(C)c1ccc(-c2nn3c(-c4cccnc4)nnc3s2)cc1	none (no result: sEH act, sEH inhibitor)
NC(=O)c1cnn2c(C(F)(F)F)cc(-c3ccc(F)cc3)nc12	none
COc1cc2c(cc1NC(=O)CSc1ccccn1)oc1ccccc12	none
CCOc1ccc(NC(=O)C(C)O)c(NS(=O)(=O)c2ccc(CCNC(C)=O)cc2)c1 (stereo not drawn)	none
CC(C)Cc1cc(C(=O)Nc2cc(Cl)ccc2Cl)no1	CYP2C9 activ 2.6
CCOC(=O)N1CCC(NC(=O)c2cccn3c(=O)c4cc(Br)ccc4nc23)CC1	CYP2C19 inhib 63.7, CYP2C9 inh 86.0
CCOc1cc(CNC(C)C)c(Cl)cc1OCC(=O)NCCc1ccccc1	CYP2C19 inhib 77
On1onc2c3cc(-c4ccccc4)nc3ccc21	CYP2C9 inh 65
CC(C)(C)c1nc2ccccc2c2nnc(SCC(=O)NCc3ccco3)n12	none
Cc1cc(C)nc(N2CCCC(C(=O)Nc3nnc(C(C)C)s3)C2)n1 (stereo not drawn)	none (no result: CYP2C19 activ, CYP2C19 inhib, CYP2C9 activ, CYP2C9 inh)
C=CCn1c(C(C)NC(=O)c2ccccc2)n[nH]c1=S (stereo not drawn)	CYP2C19 inhib 62
CCn1c2ccccc2c2nc3cc(S(=O)(=O)N4CCOCC4)ccc3nc21	CYP2C9 inh 85
O=C(CCCn1c(SCC(=O)NC2CCCCC2)nc2ccccc2c1=O)NCC1CCCO1 (stereo not drawn)	CYP2C9 inh 64.9
COc1ccc(CCNC(=O)N2c3ccccc3Sc3ccccc32)cc1	none (no result: CYP2C19 activ, CYP2C19 inhib, CYP2C9 activ, CYP2C9 inh)
Cn1c(=O)c2c(nc(OCc3cccnc3)n2Cc2c(F)cccc2Cl)n(C)c1=O	CYP2C9 inh 52
CCCCC(=O)Nc1cc(NC(=O)CCCC)cc(C(=O)O)c1	none
CS(=O)(=O)N(CC(=O)Nc1ccc2c(c1)OCO2)c1ccc(Cl)cc1	CYP2C19 inhib 88.4, CYP2C9 inh 89.9 (no result: sEH act, sEH inhibitor)
Fc1cccc(Cl)c1Cn1nnc2c(-n3ccnc3)ncnc21	CYP2C19 inhib 95, CYP2C9 inh 66 (no result: sEH act, sEH inhibitor)
O=C(NC(=S)Nc1ccc2oc(-c3cccnc3)nc2c1)c1cccc(Cl)c1	none
Cc1cc(NC(=O)CS(=O)(=O)c2cn(Cc3ccccc3Cl)c3ccccc23)no1	CYP2C9 inh 67.6
COc1ccc(C(=O)N2CCC(C(=O)NCc3ccccn3)CC2)cc1	none
CC(C)Cn1c(N)c(C(=O)NCC2CCCO2)c2nc3ccccc3nc21 (stereo not drawn)	CYP2C19 inhib 65, CYP2C9 inh 85
O=C(c1ccc(F)cc1)C1CCN(C(=O)N2CCOCC2)CC1	none
CCn1c(CNc2ccc(C)cc2)nnc1SCC(=O)NCc1ccccc1	CYP2C19 inhib 78.0
CC(=O)NC1=NN(C(C)=O)C2(S1)C(=O)N(C(C)C)c1ccc(C)cc12 (stereo not drawn)	none
Cc1cc(C)n(CC(O)COc2ccccc2C(=O)Nc2ccccc2)n1 (stereo not drawn)	CYP2C19 inhib 90.7, CYP2C9 inh 88.3
COc1ccc(C2N(S(=O)(=O)c3ccc(C)cc3)CCN2S(=O)(=O)c2ccc(C)cc2)cc1	CYP2C19 inhib 96, CYP2C9 inh 90
COc1ccc(OC)c(C2CC(=O)c3c([nH]c(C(=O)OC(C)C)c3C)C2)c1 (stereo not drawn)	CYP2C9 inh 58
Cc1nn(C(C)C(=O)Nc2sc3c(c2C#N)CCCC3)c(C)c1[N+](=O)[O-] (stereo not drawn)	CYP2C9 inh 61.2
Cc1ccc(S(=O)(=O)N2CCN(C(=O)C3Cc4ccccc4CN3C(=O)c3ccco3)CC2)cc1 (stereo not drawn)	none
Cc1ccc(S(=O)(=O)N2CCN(C(=O)CSc3nnc(C)s3)C2)cc1	none
CC(Oc1ccc(Cl)cc1Cl)c1nc(-c2ccccn2)no1 (stereo not drawn)	CYP2C19 inhib 96, CYP2C9 inh 92
O=C(c1nn2c(C(F)(F)F)cc(-c3ccco3)nc2c1Br)N1CCCc2ccccc21	CYP2C19 inhib 79, CYP2C9 inh 76
CC(=O)c1c(N2CCCC2)[nH]c(-c2ccccc2)nc1=S	CYP2C19 inhib 51.2
O=C(c1ccc(F)cc1)N1C2CCC1CC(O)(c1ccc(F)cc1)C2 (stereo not drawn)	none
COc1ccc(S(=O)(=O)N2CCCCC2C(=O)O)cc1 (stereo not drawn)	none (no result: CYP2C19 activ, CYP2C19 inhib, CYP2C9 activ, CYP2C9 inh)
CCn1c(SCC(=O)Nc2ccccc2-c2ccccc2)nnc1-c1ccoc1C	CYP2C19 inhib 80, CYP2C9 inh 86 (no result: sEH act, sEH inhibitor)
Clc1ncn(C23CC4CC(CC(C4)C2)C3)n1	none
